Source: PubChem BioAssay (National Center for Advancing Translational Sciences (NCATS))
In the library only some 11% were active in any assay of this set; here they are far more common.
PNC inhibitor = perinucleolar compartment assembly inhibition | PC3M PTB-GFP, PNC prevalence imaging, 16 h; stronger effect = lower value | activity change (PNC), negative = inhibition, % at 10 µM | 3.1% of 140,000 active | AID 2417;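 active = readout at or below -70, meaning at least 70% loss of cells showing the perinucleolar compartment, a nuclear body marking cancer cells; inconclusive = readout between -30 and a set limit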;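 also: plate controls were DMSO wells for no effect and camptothecin positive control wells for full effect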
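Compounds are pinned in duplicate onto adhered PC3M cells stably expressing GFP-tagged PTB and incubated 16 h at 37 C. Cells are then fixed, nuclei stained with Hoechst, and PNC-positive cells counted.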
IMPase inh = membrane-permeable compound that blocks inositol monophosphatase; P97697; inhibition (IP1 accumulation), % at 46.1 µM; 120,000 tested, under 10 active; CHO-M1 cells, IP1 accumulation, HTRF TR-FRET ratio; active = well fitted curve in the direction sought with a large enough effect in the signal ratio, not every such curve was filed as active; inconclusive = small, poorly fitted or top-dose-only effect, or a change in a side signal; inactive = no such curve, though single readings can be large or run the other way; the % refers to the signal ratio;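 also: cells stimulated with carbachol in lithium chloride buffer; plate controls were DMSO basal wells for no effect and reference inhibitor wells for full effect; higher means more IMPase inhibition seen as more IP1 and lower FRET ratio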
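CHO-M1, 2000 cells/well, cultured 16–30 h; cpd up to 46 uM; carbachol (50 uM solution, stimulation buffer w/ 50 mM LiCl, pH 7.4), 30 min 37C; IP-One TR-FRET, 10 min RT; Ex 320/Em 665, 620; Hill-fit AC50.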
12-hLO inh = inhibitors of human 12-lipoxygenase (ALOX12); 0.12% of 150,000 active; Potency, µM (series often up to 57.1 µM), for the others: at the highest dose activity change, negative = inhibition, usual class: inhibitors; purified 12-hLO, xylenol orange hydroperoxide absorbance; AID 1452; active = well fitted curve in the direction sought with a large enough effect; inconclusive = small, poorly fitted or top-dose-only effect, or another doubt; inactive = no such curve, though single readings can be large; an effect the other way counts as inactive or inconclusive; also: potency is read from the fitted curve at half-maximal effect; nearly all actives have a fitted effect of over 55% in size
Target sequence (P18054 whole entry, looked up): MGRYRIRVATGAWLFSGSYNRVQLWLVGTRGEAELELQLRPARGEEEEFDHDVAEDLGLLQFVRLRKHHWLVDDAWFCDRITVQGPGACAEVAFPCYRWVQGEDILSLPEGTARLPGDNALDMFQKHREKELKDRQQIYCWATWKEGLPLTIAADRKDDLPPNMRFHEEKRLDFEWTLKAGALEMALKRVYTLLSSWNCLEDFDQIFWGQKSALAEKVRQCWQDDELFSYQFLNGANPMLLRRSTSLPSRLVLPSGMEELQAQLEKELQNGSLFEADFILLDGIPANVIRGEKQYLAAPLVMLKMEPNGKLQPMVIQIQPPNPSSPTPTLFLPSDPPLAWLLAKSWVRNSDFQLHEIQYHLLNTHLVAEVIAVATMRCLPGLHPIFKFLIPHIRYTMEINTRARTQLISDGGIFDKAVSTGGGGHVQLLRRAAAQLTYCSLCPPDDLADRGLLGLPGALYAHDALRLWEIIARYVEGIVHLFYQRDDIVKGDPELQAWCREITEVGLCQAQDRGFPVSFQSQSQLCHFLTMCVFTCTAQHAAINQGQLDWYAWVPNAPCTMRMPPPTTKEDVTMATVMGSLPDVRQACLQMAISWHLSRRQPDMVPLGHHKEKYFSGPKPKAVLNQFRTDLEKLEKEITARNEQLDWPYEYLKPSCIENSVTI
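Purified human 12hLO (150 nM final) was preincubated with compounds for 15 min at room temperature in 25 mM Hepes pH 7.0, 0.01% Triton X-100, then reacted with 40 uM arachidonic acid for 30 min. Hydroperoxide was detected with ferrous iron/xylenol orange.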
HPGD block = blocks human HPGD enzyme activity | purified HPGD, NADH fluorescence kinetic, PGE2 substrate | Potency, µM, inactives show top-dose activity change, negative = inhibition, most hits filed as inhibitors | 4.3% of 150,000 active | AID 894; also: potency is read from the fitted curve at half-maximal effect
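20 nM HPGD preincubated 15 min at room temperature with compound in 50 mM Tris-HCl pH 8, 0.01% Tween 20. Started with 1 mM NAD+ and 30 uM prostaglandin E2; NADH fluorescence (360/450 nm) read 5 times over 30-s intervals, last minus first.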
ALDH1A1 block = blocks purified human ALDH1A1 activity; P00352; Purified ALDH1A1, NADH fluorescence, propionaldehyde substrate; Potency, µM (top dose mostly 75.3 µM), for inactives: top-dose activity, negative = inhibition, most hits filed as inhibitors; 7.3% of 220,000 active; AID 1030;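 also: potency is read from the fitted curve at half-maximal effect; plate controls were no enzyme wells and a reference inhibitor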
IMPase Li inh = cell-permeable IMPase inhibitors with lithium potentiation. CHO-M1 cells, IP1 TR-FRET (IP-One), carbachol + lithium. Potency, µM (top dose mostly 59.4 µM), for inactives: at the highest dose activity, negative = IMPase inhibition, most hits filed as inhibitors. 0.35% of 210,000 active. AID 1457; active = well fitted curve in the direction sought with a large enough effect; inconclusive = small, poorly fitted or top-dose-only effect, or another doubt; inactive = no such curve, though single readings can be large; an effect the other way counts as inactive or inconclusive;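 also: IP1 builds up when IMPase is blocked and the TR-FRET signal falls; potency is read from the fitted curve at half-maximal effect; plate controls were basal vehicle for no effect and high inhibitor control for full effect; nearly all actives have a fitted effect of over 50% in size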
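CHO-M1, 2000 cells/well, 16–30 h culture; cpd + low Li+, 30 min 37C; lysis with d2-IP1/Eu-anti-IP1 Ab, 10 min RT; TR-FRET 665/620 ratio and 620 channel; AC50 via Hill.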
* = called active by the depositor; ? = inconclusive; / = no result shown; [ ] = remark or other dose. Unless noted, calls follow the shape of the dose curve; as a rule, active = well fitted inhibition curve with a large enough effect (not every such curve was filed as active); inconclusive = small, poorly fitted or top-dose-only effect, or another doubt; inactive = no such curve, though single readings can be large or run the other way. Unless noted, % is scaled to controls: 0 for no effect and ±100 for the full control effect.

SMILES | PNC inhibitor | IMPase inh | 12-hLO inh | HPGD block | ALDH1A1 block | IMPase Li inh
Cc1cc(C)n(-c2nc3c(c(=O)[nH]c(=O)n3C)n2Cc2cccc(Br)c2)n1 | -8 | -11 | -5% | 16µM* | 0% | -9%[38.3 µM]
Cc1noc(C)c1-c1nc(NCCN2CCOCC2)c2ccccc2n1 | / | / | / | / | -8% | 1%
N=C1C(c2ccccc2)=C(O)C2CCc3ccccc3N12 (stereo not drawn) | -7 | 3 | -2% | 16µM* | 8% | -8%[38.3 µM]
CCCC/C(O)=C1\C(=O)CC(C)(C)CC1=Nc1ccccc1OC | -28 | 6 | -1% | -11% | -10% | 40%[38.3 µM]
Nc1nc(NCC2CCCO2)nc(NCC2CCCO2)c1[N+](=O)[O-] (stereo not drawn) | 64 | / | 1% | -5% | ? | 0%
CCN(CC)c1ccc(C2C(C(=O)OC)=C(C)NC(C)=C2C(=O)OC)cc1 | -18 | 8 | -4% | ? | ? | ?
COC(=O)c1cn(C)c2ccc(S(=O)(=O)N3CCCC3)cc2c1=O | -109* | -9 | -3% | 8.9µM* | ? | -1%[38.3 µM]
Cc1ccc2cccc(NC(=S)NC(=O)c3ccccc3)c2n1 | -13 | 0 | ? | -7% | ? | 8%[38.3 µM]
CSc1ccc(S(=O)(=O)N(CC(=O)NN=C2CCN(C)CC2)c2ccc(C)cc2)cc1 | / | / | / | / | 5µM* | -5%
Cc1ccc(S(=O)(=O)c2nc(S(C)(=O)=O)sc2N(C)C)cc1 | ? | 0 | 3% | -1% | -14% | 44%[38.3 µM]
O=C(NC1CCCCCCC1)c1ccccc1-c1ccccc1 | -113* | / | 1% | -1% | ? | 13%
CCOC(=O)C(=O)Nc1ccc(Oc2ccccc2)cc1 | / | / | / | / | 3% | 3%
CN1CCc2c(n(CC(O)CN(CCO)CCO)c3ccccc23)C1=O (stereo not drawn) | / | / | / | / | 0% | 2%
Cc1nc(-c2cccc(NS(C)(=O)=O)c2)cs1 | ? | -2 | 3% | -24% | 4% | 26%[38.3 µM]
CC(C)c1ccc(N(CC(=O)NCc2ccc(F)cc2)C(=O)c2csnn2)cc1 | / | / | / | / | 5µM* | 9%
COc1ccc2cnnc(SCC(=O)Nc3ccccc3)c2c1OC | 9 | / | -1% | 25µM* | ? | 1%
NS(=O)(=O)c1ccc(NC(=S)NCc2ccc(Cl)cc2)cc1 | 54 | 7 | -7% | 20µM* | 22µM* | 4%[38.3 µM]
COCCNC(=O)c1ccc(-n2c(=O)c(=O)[nH]c3ccccc32)cc1 | / | / | -6% | -21% | -1% | /
Oc1ccc(CN2CCN(Cc3ccccc3)CC2)c2cccnc12 | ? | 6 | -2% | -19% | 1% | 2%[38.3 µM]
CCN(CC)S(=O)(=O)c1cccc(C(=O)N2CC(O)CC2C(=O)O)c1 (stereo not drawn) | -107* | 10 | 2% | -15% | 12% | 16%[38.3 µM]
COc1ccc(S(=O)(=O)N(Cc2cccs2)C2CCCC2)cc1 | -10 | 13 | 1% | -12% | 8.9µM* | 38%[38.3 µM]
OC1(C(O)(c2ccc(-c3ccccc3)cc2)c2ccc(-c3ccccc3)cc2)CCCCC1 | / | / | 7%[11.4 µM] | 0% | 7%[13.5 µM] | 17%
CCOC(=O)C1=C(C)NC(C)=C(C(=O)OCC)C1c1cc2ccc(C)cc2[nH]c1=O | -111* | -2 | ? | -12% | ? | -2%[38.3 µM]
O=C(CCc1nc(-c2ccccc2F)no1)NC1CCCCCC1 | ? | -6 | 2% | 28µM* | -11% | 25%[38.3 µM]
Cn1c(=O)c2c(ncn2CN2CCN(Cn3cnc4c3c(=O)n(C)c(=O)n4C)CC2)n(C)c1=O | / | / | 3%[11.4 µM] | 0% | 8%[13.5 µM] | 9%
